Hit rate of the full screen: of about 2,100 compounds, about 940 (45%) were called active. Roughly 48% stayed inconclusive and do not appear here. Calls follow the shape of the dose curve; as a rule, active = well fitted inhibition curve with a large enough effect; inconclusive = small, poorly fitted or top-dose-only effect; inactive = no such curve, though single readings can be large or run the other way. So high a share suggests a set chosen from earlier hits. Some of the results follow.
Experiment: Confirmatory qHTS for Inhibitors of ATXN expression; also: nearly all actives have a fitted effect of over 65% in size
Conditions: ATXN2-luciferase reporter cells, luminescence, 24 h; series mostly up to 11.5 µM
Outline: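 Cells carrying ATXN2-luciferase reporter exposed 24 h at 37 C to compound. Viability then read by CellTiter-Fluor (25 uM GF-AFC, 30 min), followed by SteadyGlo luminescence; medium-only wells set 100% inhibition.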
Potency is read from the fitted curve at half-maximal effect.

| Structure (SMILES) | Potency |
| --- | --- |
| Cc1[nH]n(-c2ccccc2)c(=O)c1C=Nc1cccc2cccnc12 | 1.78 µM (active) |
| COc1ccc(CNC(=O)Nc2nc(C(N)Cc3ccc(Cl)cc3)cs2)cc1 (stereo not given) | 28.2 µM (active) |
| Cn1c(CO)cnc1S(=O)(=O)Cc1ccc([N+](=O)[O-])cc1 | inactive |
| Cc1cc(C(=O)N/N=C/c2cc(Br)ccc2OC(=O)c2ccccc2Cl)n[nH]1 | 3.98 µM (active) |
| COc1cc(OC)cc(-c2cc3nc(C)c(CCC(=O)O)c(C)n3n2)c1 | 0.562 µM (active) |
| CC(=O)N1CCN(c2ccc(Oc3ccc([N+](=O)[O-])c(C(F)(F)F)c3)cc2)CC1 | 11.2 µM (active) |
| C=CCSc1nc2ccccc2n1C(=O)/C=C/c1ccc(OC)c(OC)c1 | 2.82 µM (active) |
| CC(=O)Nc1cccc(-c2ccnc3c2CC(C)(C(=O)Nc2ccc(Cl)cc2)O3)c1 (stereo not given) | 10 µM (active) |
| Cc1cc(/C=N/n2cnnc2)c(C)n1-c1ccc(OCc2ccc(Cl)cc2Cl)cc1 | 7.94 µM (active) |
| Oc1c(Cl)cc(Cl)cc1/C=N/Nc1ncc(Br)cn1 | 2.51 µM (active) |
| OC(c1cc(F)cc(Cl)c1)c1ncc(-c2cccc(C(F)(F)F)c2)[nH]1 (stereo not given) | 3.16 µM (active) |
| O=C(CN1CCCC1)N/N=C/c1c(O)ccc2ccccc12 | 1.78 µM (active) |
| CC(=O)Nc1cc(-c2ccc(C(=O)NC3CC3)cc2)cn2c(-c3cccc(C(C)=O)c3)cnc12 | inactive |
| Cc1cc(NC(=O)/C=C/C(=O)N(c2ccccc2C)C(C(=O)NC2CCCC2)c2ccc(F)cc2)no1 (stereo not given) | 3.55 µM (active) |
| FC(F)(F)c1cc(-c2ccccn2)nc2cc(-c3ccccc3)nn12 | inactive |
| CCSc1nc2ccccc2n1C(=O)/C=C\c1ccc(OC)c(OC)c1 | 8.91 µM (active) |
| Cc1ccc(NS(=O)(=O)c2ccc(C(=O)NNC(=O)c3ccccc3O)cc2)cc1 | 14.1 µM (active) |
| Cc1ccccc1NC(=O)CSc1n[nH]c(-c2ccccn2)n1 | 14.1 µM (active) |
| CCCCOC(=O)/C=C\C(=O)NC(N)=O | 17.8 µM (active) |
| Cc1nc2ccc(NC(=O)c3cccc(S(=O)(=O)N(C)c4ccccc4)c3)cc2s1 | 3.98 µM (active) |
| COC1C=CC=C(C)C(=O)NC2=CC(=O)C(N)=C(CC(C)CC(OC)C(O)C(C)C=C(C)C1OC(N)=O)C2=O (stereo not given) | 0.282 µM (active) |
| COC(=O)C1=C(C)N(Cc2ccccc2)C(=NCCc2ccccn2)N[C@H]1c1cccc(C(F)(F)F)c1 | 3.16 µM (active) |
| C(=NN1CCCCCC1)c1ccc2ccccc2n1 | inactive |
| CCn1c2ccccc2c2cc(/C=C(/C#N)C(N)=S)ccc21 | 0.447 µM (active) |

| Structure (SMILES) | Potency |
| --- | --- |
| NC(Cc1ccccc1)c1csc(Nc2ccc(C(F)(F)F)cn2)n1 (stereo not given) | 31.6 µM (active) |
| CSc1cccc(NC(=O)c2ccc(CN3CCc4ccccc4C3)cc2)c1 | 4.47 µM (active) |
| OC[C@@H]1[C@@H](c2ccc(F)cc2)C(c2ccccc2)=NN1c1ccccc1 | inactive |
| COc1cc(C)c(C(=O)CC(=O)c2c(C)cc(OC)cc2C)c(C)c1 | inactive |
| CCOC(=O)N1CCN(Cc2cc(Cl)c3cccnc3c2O)CC1 | 1.58 µM (active) |
| S=C(NC1CCCCC1)N1CCOCCOCCN(C(=S)NC2CCCCC2)CCOCCOCC1 | 3.16 µM (active) |
| COc1ccc(C(=O)NCC(=O)N/N=C/c2ccc([N+](=O)[O-])s2)cc1OC | 10 µM (active) |
| C=CCn1c(COc2ccccc2)nnc1SC(C)C(=O)N/N=C/c1cc(Cl)ccc1O (stereo not given) | 3.98 µM (active) |
| Cc1ccccc1N=Nc1ccc(O)c2ncccc12 | 1.41 µM (active) |
| O=C(CSC1=NNC(c2ccccn2)S1)Nc1ccc(C(F)(F)F)cc1 (stereo not given) | 28.2 µM (active) |
| CCCC(=O)NC(c1ccc(Cl)cc1)c1ccc2cccnc2c1O (stereo not given) | 1.58 µM (active) |
| CCC(CC)C(=O)c1c[nH]c(C(=O)NCc2ccccn2)c1 | inactive |
| Cc1[nH]c2ccccc2c1SCc1nnc(SCc2ccc(Cl)cc2)n1C | 31.6 µM (active) |
| Cc1ccc2c(c1)N(C)/C(=C/c1cccc[n+]1C)S2 | 4.47 µM (active) |
| O=C(COC(=O)c1cc([N+](=O)[O-])ccc1N1CCOCC1)Nc1ccc(Cl)cn1 | 6.31 µM (active) |
| CCOC(=O)c1c(NC(=O)COC(=O)c2ccccc2NC)sc(C(=O)N(C)C)c1C | inactive |
| Cc1cc(O)c(C(C)C)cc1N=Cc1ccccc1[N+](=O)[O-] | inactive |
| COc1cc(/C=C/CN2CCC(C(=O)NC(c3ccc(F)cc3)c3ccc4ccccc4n3)CC2)ccc1OC(C)=O (stereo not given) | 17.8 µM (active) |
| Cc1nc2ccccc2c(=O)n1/N=C/c1c(O)ccc2oc3c(c12)CCCC3 | 15.8 µM (active) |
| Cc1ccc(SCCC(=O)N/N=C/c2ccccc2O)cc1 | 3.55 µM (active) |
| O=c1c(Cc2ccccc2)c(O)nc2n1CCS2 | inactive |
| N#Cc1c(Oc2ccc3ccccc3c2)sc(C(=O)c2ccccc2)c1N | 14.1 µM (active) |
| CCOC(=O)c1cnc(-n2nc(C)cc2C)nc1NNc1cc(C)nc(-c2ccccc2)n1 | 3.55 µM (active) |
| COc1cc2ccnc(Cc3cccc(OC)c3OC)c2cc1OC | 1 µM (active) |

| Structure (SMILES) | Potency |
| --- | --- |
| CCCOc1ccc(C(=O)NC(=S)NNC(=O)c2c(-c3ccccc3)noc2C)cc1 | inactive |
| Cc1ccc(F)cc1-c1cc2nc(NCCCN(C)C)n(C)c(=O)c2s1 | 17.8 µM (active) |
| CCCCn1c(/C=N/Nc2nc3ccccc3[nH]2)nc2ccccc21 | inactive |
| Cc1cc(C)cc(NC(=O)CSc2nc3[nH]ncc3c(=O)[nH]2)c1 | 2.51 µM (active) |
| CCN(CC)c1ccc(/C=N/NC(=O)c2cccc(S(=O)(=O)N3CCOCC3)c2)c(O)c1 | 0.891 µM (active) |
| CC(C)n1c(NCc2cc(Cl)ccc2O)nc2ccccc21 | inactive |
| COc1cc(C(=O)OC(C)C(=O)N2CCc3ccccc3C2)ccc1OCC(=O)N1CCOCC1 (stereo not given) | inactive |
| CCC(=O)NC(=S)NNC(=O)c1ccc(OC)cc1 | 15.8 µM (active) |
| O=C(c1cc(COc2cccc(C(F)(F)F)c2)on1)N1CCC(c2ccncc2)CC1 | inactive |
| O=C(N/N=C(\c1ccccc1)c1ccccn1)c1ccccc1Cl | 3.55 µM (active) |
| O=C(NN=Cc1c(O)ccc2ccccc12)c1ccc2c(c1)OCO2 | 2 µM (active) |
| O=C(NCCc1csc(-c2cccnc2)n1)c1cccc(Cl)c1 | inactive |
| Cn1c(/C=C/c2cccc([N+](=O)[O-])c2)c([N+](=O)[O-])c(=O)n(C)c1=O | 25.1 µM (active) |
| CN1C(=O)/C(=C\c2ccccc2F)Sc2ccc(C(=O)NC3CCN(Cc4ccccc4)CC3)cc21 | 3.16 µM (active) |
| CNc1nc2c(N)ncnc2n1[C@H]1O[C@@H](CO)[C@H](O)[C@@H]1O | 2.82 µM (active) |
| CCC(=O)NC(c1ccc(Cl)cc1Cl)c1ccc2cccnc2c1O (stereo not given) | 1.26 µM (active) |
| O=C(N/N=C/c1ccccc1O)c1cccc(C(F)(F)F)c1 | 0.631 µM (active) |
| COc1cccc(-c2nc(N3CCN(C)CC3)c3ccccc3n2)c1O | 3.16 µM (active) |
| O=C(Nc1ccc(N2CCOCC2)c(Cl)c1)c1c(F)c(F)c(F)c(F)c1F | 1.26 µM (active) |
| Cc1ccc(CN2CCSc3ccc(C(=O)NC4CCN(Cc5ccccc5)CC4)cc32)cc1 | 3.16 µM (active) |
| Cc1cnc(NC(=O)CCCc2nc3ccccc3s2)s1 | 1.41 µM (active) |
| C/C(=N\NC(=O)c1ccc(Cl)c(Cl)c1)c1ccccn1 | 0.178 µM (active) |
| CCCCCC(=O)N/N=C(\C)c1ccccn1 | 0.501 µM (active) |
| COc1ccc(Cn2c(O)c(/C=N/NC(=O)c3cccnc3)c3ccccc3c2=O)cc1 | 14.1 µM (active) |

| Structure (SMILES) | Potency |
| --- | --- |
| Cc1csc(NC(=O)COCC(=O)O)c1-c1nc2ccccc2s1 | 15.8 µM (active) |
| NC(=S)N1OC[C@@H]2COc3ccc4ccccc4c3[C@@H]21 | 14.1 µM (active) |
| O=C(CNC(=O)c1ccccc1F)N/N=C/c1cc(Br)ccc1OC(=O)/C=C/c1ccco1 | 11.2 µM (active) |
| COc1cc(CC(=O)Nc2nc(-c3ccc(F)c(F)c3)cs2)cc(OC)c1OC | 3.98 µM (active) |
| N#Cc1c(NCCN)nc(-c2ccco2)c2c1CCCC2 | 25.1 µM (active) |
| O=C(Nc1nccs1)c1cccc(N2C(=O)c3cccc4c([N+](=O)[O-])ccc(c34)C2=O)c1 | 20 µM (active) |
| O=C(N/N=C/c1cc(Br)ccc1O)C(c1ccncc1)N1CCOCC1 (stereo not given) | 14.1 µM (active) |
| CC(C)(C)NCC(=Cc1ccccc1)C(=O)c1ccccc1 | 1.41 µM (active) |
| Cc1nc2ccc(NC(=O)c3ccc(S(=O)(=O)N(C)c4ccccc4)cc3)cc2s1 | 2.24 µM (active) |
| Cc1cc(C(=O)N/N=C/c2ccc([N+](=O)[O-])s2)n[nH]1 | 8.91 µM (active) |
| Cc1ccc(-c2cc(-c3ccccc3)nc(NN)n2)cc1 | 35.5 µM (active) |
| COc1ccc(CC(=O)Nc2nc(-c3ccc(OC)c(OC)c3)cs2)cc1OC | 3.16 µM (active) |
| COC1=C(c2ccccc2)C(=O)c2ccccc2C1=O | inactive |
| C=CS(=O)(=O)c1c2cc(OC)ccc2nc2ccc(OC)cc12 | 28.2 µM (active) |
| Cc1c(C(=O)N2CCN(c3ccc(F)cc3)CC2)sc2ncnc(N3CCN(c4ccccn4)CC3)c12 | 2.82 µM (active) |
| CCn1c2ccccc2c2cc(NC(=O)COC(=O)c3ccccc3F)ccc21 | 2 µM (active) |
| Cc1ccc(/C=C2\SC(=S)N(CCCC(=O)Nc3ccc(O)cc3)C2=O)cc1 | inactive |
| CC(C)CCNC(=O)COc1cccc2c1OC(C)(C)C2 | inactive |
| Cc1ccc(NC(=O)CNc2cccc(Br)c2)cc1S(=O)(=O)N1CCOCC1 | inactive |
| Nc1c2ccccc2nc2ccccc12 | 3.55 µM (active) |
| CN(C)CCNCCCNc1c2ccccc2nc2cccc([N+](=O)[O-])c12 | 0.0891 µM (active) |
| CC(C)(C)c1ccc(OCCCC(=O)NNC(=O)c2ccccc2O)cc1 | 25.1 µM (active) |
| COc1ccc(CC(N)c2csc(NC(=O)c3ccccc3OC)n2)cc1 (stereo not given) | inactive |

— PubChem BioAssay AID1745848 (National Center for Advancing Translational Sciences (NCATS), 2022)
